Compound activity as filed in PubChem BioAssay.
Hits are enriched below; roughly 2.9% of the tested compounds scored in any of these assays.
PLC-beta3 inh – inhibitors of human phospholipase C beta3; inhibition, % at 12.2 µM; 370,000 compounds, 0.18% hits; AID 720704; Q01970; Purified PLC-beta3, fluorogenic substrate, fluorescence; in the data active = inhibition above about 11%;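 also: 0% = median of compound wells on plate and 100% = full blocker control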
KLK7 zymogen act – activators of human kallikrein-7 zymogen; 370,000 compounds, 0.9% hits; purified proKLK7, EDANS-DABCYL substrate fluorescence; 100% is mature enzyme control, 0% vehicle; activation, % at 7 µM;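 active = activation above the mean of all tested compounds plus 3 SD, computed per campaign excluding outliers beyond control limits, cut at about 13% in these data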
ADAM17 inh – inhibitors of human ADAM17 | inhibition, % at 6.95 µM | P78536 | 370,000 compounds, 0.83% hits | AID 720648 | recombinant ADAM17, EDANS/DABCYL FRET peptide cleavage;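 active = inhibition above the mean of compounds lying between control limits plus 3 SD, set per campaign, cut at about 8.5% in these data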;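 also: 0% = DMSO-only wells as the low control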
PLC-gamma1 inh – PLC-gamma1 (human) inhibition, primary screen | P19174 | purified PLC-gamma1, fluorogenic substrate, fluorescence | 370,000 compounds, 0.84% hits | inhibition, % at 12.2 µM; in the data active = inhibition above about 9.5%
ADAM10 inh – inhibitors of human ADAM10; O14672; recombinant ADAM10, EDANS/DABCYL FRET peptide cleavage, 3 h; inhibition, % at 7 µM; 370,000 compounds, 0.62% hits; AID 720582;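 active = inhibition above a per-campaign cutoff equal to the mean of compounds falling between control-based bounds plus 3 SD, cut at about 20% in these data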;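 also: 0% = DMSO wells while the 100% control is not disclosed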
Target sequence (O14672 214-748 limits assumed): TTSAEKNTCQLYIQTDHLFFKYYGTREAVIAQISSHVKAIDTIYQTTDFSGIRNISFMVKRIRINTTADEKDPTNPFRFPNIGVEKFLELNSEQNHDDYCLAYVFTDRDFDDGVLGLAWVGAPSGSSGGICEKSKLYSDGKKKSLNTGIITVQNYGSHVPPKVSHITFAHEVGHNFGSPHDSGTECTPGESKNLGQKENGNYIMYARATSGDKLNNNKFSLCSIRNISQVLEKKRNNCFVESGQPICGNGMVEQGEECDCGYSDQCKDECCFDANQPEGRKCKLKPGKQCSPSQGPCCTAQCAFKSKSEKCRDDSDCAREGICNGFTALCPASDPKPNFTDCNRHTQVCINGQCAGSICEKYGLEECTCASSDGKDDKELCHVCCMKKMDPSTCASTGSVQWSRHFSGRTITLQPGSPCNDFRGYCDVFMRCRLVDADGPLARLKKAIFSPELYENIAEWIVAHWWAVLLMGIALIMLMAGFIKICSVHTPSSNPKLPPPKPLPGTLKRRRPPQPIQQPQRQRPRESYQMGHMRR
proKLK7 act conf – proKLK7 activation, confirmation; shares compounds with KLK7 zymogen act; purified proKLK7, EDANS-DABCYL substrate fluorescence; scaled: vehicle 0, mature enzyme 100; activation, % at 7 µM; 3,200 compounds, 68% hits; AID 686949;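 active = activation, as change over the incubation, above the mean of all tested compounds plus 3 SD, cut at about 13% in these data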
EDANS interfere – optically interferes with EDANS-DABCYL signal, flagging KLK7 hits. shares compounds with KLK7 zymogen act. EDANS-DABCYL substrate fluorescence interference, no enzyme, 4 h; solvent 0%, active enzyme control 100%. activation, % at 7 µM. 3,200 compounds, 80% hits. AID 686952;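 active = activation above the all-compound mean plus 3 SD, ignoring values outside control-based bounds, cut at about 4.8% in these data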;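 also: value is the 4 h activation minus the activation read at time zero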
Active calls of the source: *; i = inactive; nt = no result shown.

SMILES	PLC-beta3 inh	KLK7 zymogen act	ADAM17 inh	PLC-gamma1 inh	ADAM10 inh	proKLK7 act conf	EDANS interfere
CCc1cc(=O)oc2c3c(cc(OCC(=O)NCCN4CCOCC4)c12)OC(C)(C)CC3	i	39*	i	i	i	10	3
CCn1c2ccccc2c2cc(NC(=O)CSc3nnc(-c4ccc(OC)c(OC)c4)n3N)ccc21	0	0	-7	-3	2	nt	nt
CCN(CCO)Cc1cn[nH]c1-c1ccc(C)c(C)c1	3	0	2	5	-1	nt	nt
CC1CCCCN1C(=O)c1cc2c(=O)n3ccccc3nc2s1 (stereo not given)	i	32*	i	i	i	40*	40*
COC(=O)Cc1c(C)c2ccc(OC(=O)c3ccco3)cc2oc1=O	i	439*	i	i	i	736*	741*
COC(=O)C(Cc1c[nH]c2ccccc12)NC(=O)c1cccs1 (stereo not given)	-7	0	-2	1	-2	nt	nt
Cc1nonc1NC(=O)c1oc2ccc(F)cc2c1C	-5	0	-3	2	-3	nt	nt
Cc1ccc(C)c(Cn2nnc3c(=O)[nH]c(C(=O)NCC4CCCO4)nc32)c1 (stereo not given)	-1	1	-5	-2	1	nt	nt
Cc1ccc(S(=O)(=O)N2CCN(C3CC(=O)N(CCc4ccccc4)C3=O)CC2)cc1C (stereo not given)	-4	1	-4	2	-3	nt	nt
O=C1CCC(=O)N1c1nc2nc(-c3ccccc3)cc(-c3ccccc3)n2n1	-278	31*	-260	-220	i	40*	44*
COc1ccccc1CCNC(=O)NC1CCCCC1	-1	0	-4	-1	13	nt	nt
Cn1c(=O)c2cc(NC(=O)NCc3ccc(F)cc3)ccc2n1C	i	39*	i	i	i	31*	36*
O=C(COC(=O)CCCNC(=O)c1ccc(Cl)cc1)NC1CC1	2	14*	-9	4	-6	-1	-1
O=C(NCCCN1CCOCC1)c1cc2c(s1)-c1ccccc1OC2	i	47*	i	i	i	68*	65*
CC(C)n1c(-c2ccccc2F)n[nH]c1=S	1	0	-6	-1	-1	nt	nt
c1csc(-c2ccnc3ncnn23)c1	-134	6	-490	-112	i	nt	nt
Cc1ccc(C(=O)Nc2cc(S(=O)(=O)N3CCOCC3)ccc2N2CCCC2)cc1	-1	0	0	1	-9	nt	nt
O=C1c2cccc3cccc(c23)C(=O)N1OS(=O)(=O)c1ccccc1	-30	26*	-6	-21	-20	-179	-10
Cc1oc2cc(OC(=O)c3ccco3)ccc2c(=O)c1-c1nc2ccccc2n1C	-161	16*	-39	-126	-101	115*	104*
CCCc1cc(=O)oc2c3c(cc(OCC(=O)N4CCC[C@H]4C(=O)O)c12)OC(C)(C)CC3	i	40*	i	i	i	48*	69*
C=C1[C@H](C)CN(S(=O)(=O)C(C)(C)C)[C@H]1CCO	1	0	-2	-2	-12	nt	nt
CCN(CC(=O)NCc1cccs1)C(=O)/C=C/c1cc(OC)ccc1OC	i	67*	-359	i	i	71*	71*
CC1CCN(c2nc3ccccn3c(=O)c2C=O)CC1	0	0	2	0	3	nt	nt
CCc1ccc(C2=CC(c3cc(Br)ccc3F)n3ncnc3N2)cc1 (stereo not given)	i	13*	-103	i	-264	4	4.9*
Cc1cc(C)cc(NC(=O)C2CCN(S(=O)(=O)c3ccc4c(c3)NC(=O)C(C)S4)CC2)c1 (stereo not given)	-9	1	4	5	18	nt	nt
SMILES	PLC-beta3 inh	KLK7 zymogen act	ADAM17 inh	PLC-gamma1 inh	ADAM10 inh	proKLK7 act conf	EDANS interfere
OC(c1ccccc1)(c1ccccc1)C1CCN(CCCOc2ccccc2Cl)CC1	2	1	0	1	-1	nt	nt
CCc1cc2c(=O)c(-c3ccc4c(c3)OCO4)coc2c(CN(C)C)c1O	i	8	-127	i	-318	nt	nt
CCc1cc(=O)oc2c(CNCc3ccc(OC)cc3OC)c(O)c(Cl)cc12	i	44*	i	i	i	70*	67*
COC(=O)c1cccc(NC(=O)NC23CC4CC(CC(C4)C2)C3)c1	5	0	-3	1	6	nt	nt
CN1CCN(C(=O)C2=C[C@@H](c3csc4ccccc34)C[C@@H](OCc3ccc(CO)cc3)O2)CC1	1	1	-1	3	-2	nt	nt
COc1cccc(OC)c1C(=O)Nc1cccc(NC(=O)c2cccs2)c1	-6	1	-2	0	5	nt	nt
COc1ccc(-c2ccnc3c(C#N)cnn23)cc1	i	60*	i	i	i	69*	85*
Nc1ccc(-c2nc3c(Cl)c(N)ccc3[nH]2)cc1	i	70*	i	i	i	70*	77*
CONC(=O)c1ccc(-c2cccc3nccn23)cc1	-317	13*	-29	-246	-123	6	12*
C=CCNC(=S)NNC(=O)c1cccn(Cc2ccc(Cl)c(Cl)c2)c1=O	-19	22*	-56	-17	-436	33*	36*
COC1=C(N)C(=O)c2nc(C)ccc2C1=O	-11	4	6	-3	-5	nt	nt
CSc1nc2ccccc2n1CC(=O)Nc1ccc(C)c(C)c1	3	0	0	1	2	nt	nt
Cc1cccn2c(=O)c3cc(C(N)=S)c(=N)n(CCCOC(C)C)c3nc12	-419	46*	-336	-321	i	5	5.7*
CNc1cncc(-c2ccoc2)n1	-415	20*	i	-339	i	28*	30*
O=C1CCC(C(=O)OCc2nnc(-c3ccc(Cl)cc3)o2)=NN1	-4	0	2	0	-6	nt	nt
CCN(C(=O)CSc1nnnn1C)C1CCCCC1	-6	0	-1	-1	-1	nt	nt
Cc1cc(=O)n2cc(-c3ccccc3)nc2[nH]1	-135	16*	-115	-96	-477	3	3
CC(C)N(C(=O)[C@H]1C[C@H](CC(=O)NCC23CC4CC(CC(C4)C2)C3)C(=O)N2CCc3c([nH]c4cc(-c5ccco5)ccc34)[C@]12C)C(C)C	-137	0	-19	-110	-75	nt	nt
CNC(=S)NNC(=O)c1cccn(Cc2ccc(Cl)c(Cl)c2)c1=O	-27	21*	-55	-21	-319	31*	34*
CCOC(=O)c1cc(-c2ccccc2)nn1CC1CC(c2cccc([N+](=O)[O-])c2)=NO1 (stereo not given)	9	0	0	-3	7	nt	nt
CC(=O)OCCc1c2ccccc2c(CCCN(C)C)c2ccccc12	-141	16*	-481	-94	i	-8	-7
